From PubChem
The list is not random: actives were taken first. Their share in the collection is about 3.4%.
FBW7 act: FBW7 E3 ligase activators, primary screen, biochemical, AlphaScreen, human. normalized activity (activation), % at 26.1 µM. AlphaScreen FBW7–phospho-cyclin E peptide binding, activator screen. 650,000 tested, 0.13% active; in the data active = normalized activity above about 1.9%;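 note: purified mutant Fbw7 with reduced substrate affinity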
TEAD-YAP block: TEAD-YAP interaction inhibition, primary screen, TEAD-YAP interaction inhibitor project, luminescence, HEK-TIYL cells | TEAD-Gal4/YAP UAS-luciferase luminescence | inhibition, % at 9.12 µM | 640,000 tested, 1.4% active | AID 1259422, 2018; in the data active = inhibition above about 32%;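 note: 0% = median of test compound wells and 100% = reference inhibitor wells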
MITF inh: MITF inhibitors, primary screen, biochemical, AlphaScreen, human; Microphthalmia-associated transcription factor (Homo sapiens), O75030; AlphaScreen MITF homodimerization, bead proximity signal; inhibition, % at 2.6 µM; 650,000 tested, 0.91% active; AID 1259374, 2018; in the data active = inhibition above about 50%;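 note: 0% = vehicle wells with protein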
Target sequence (O75030 whole entry, looked up): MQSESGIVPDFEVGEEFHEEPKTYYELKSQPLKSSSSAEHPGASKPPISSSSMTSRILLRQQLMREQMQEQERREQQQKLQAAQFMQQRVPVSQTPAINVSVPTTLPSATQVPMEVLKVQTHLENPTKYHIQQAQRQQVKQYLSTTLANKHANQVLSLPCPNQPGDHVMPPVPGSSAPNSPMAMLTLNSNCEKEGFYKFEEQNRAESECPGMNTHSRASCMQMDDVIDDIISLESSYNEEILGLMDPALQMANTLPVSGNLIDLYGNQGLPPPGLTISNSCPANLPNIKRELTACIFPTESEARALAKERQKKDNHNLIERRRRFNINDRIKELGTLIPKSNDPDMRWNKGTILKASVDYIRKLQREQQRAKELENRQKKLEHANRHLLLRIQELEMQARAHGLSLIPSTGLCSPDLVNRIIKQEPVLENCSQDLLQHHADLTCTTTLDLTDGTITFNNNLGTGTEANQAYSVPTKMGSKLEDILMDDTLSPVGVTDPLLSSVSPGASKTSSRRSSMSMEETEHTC
GPR151 activ: activators of human GPR151, primary screen, cell-based, PathHunter beta-arrestin, luminescence. G-protein coupled receptor 151 (Homo sapiens), Q8TDV0. PathHunter beta-arrestin GPR151 cells. activation, % at 11.2 µM. 650,000 tested, 1% active; in the data active = activation above about 4.9%;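 note: 0% = median of compound wells and 100% = cells with positive control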
An asterisk follows results filed as active; . = not tested or not shown.

SMILES	FBW7 act	TEAD-YAP block	MITF inh	GPR151 activ
C=CCNc1ncnc2scc(-c3ccccc3)c12	0.0	38.5*	1.6	1.4
Cc1cc(C)c(S(=O)(=O)Nc2ccc(Br)cc2)cc1S(=O)(=O)Nc1ccc(Br)cc1	0.0	13.3	18.0	0.1
Nc1ccc2cc3ccc(N)cc3nc2c1	-0.3	4.4	75.0*	-0.4
Fc1ccc2nc(-c3nc4ccc(-c5ccncc5)cc4[nH]3)[nH]c2c1	2.6*	-21.9	10.6	3.0
O=C(Nc1cccc(OC(=O)c2cc(S(=O)(=O)N3CCCCCC3)ccc2Cl)c1)c1ccccc1	-0.1	-2.9	-5.2	0.2
Cc1ccc(OCC(=O)Nc2nccs2)c(Br)c1	0.0	97.7*	0.5	-9.3
CCN(CC)c1ccc2nc3c4ccccc4c(=O)cc-3oc2c1	0.1	34.4*	7.8	1.6
CC1=C(C#N)C(c2cccc(F)c2)C2=C(CCCC2=O)N1 (configuration not stated)	0.0	6.7	-3.7	0.2
Cc1ccc(C)c(OCCOCCNC(C)(C)C)c1	0.1	1.7	33.3	0.2
Cc1cccc(OCC(=O)NCc2cccnc2)c1	0.1	3.9	-3.4	1.8
CSc1ccccc1NC(=O)c1nn2c(C(F)(F)F)cc(-c3ccc(Br)cc3)nc2c1Cl	0.0	-0.8	13.1	0.0
O=C(N1CCc2ccccc2C1)C(F)(F)C(F)(F)C(=O)N1CCc2ccccc2C1	0.2	8.6	15.0	0.5
COc1ccc(S(=O)(=O)Nc2cc3c4c(oc3cc2C)CCCC4=O)cc1	0.0	54.8*	0.8	0.9
COc1cccc(C=O)c1OC(=O)c1ccc2ccccc2c1	1.2	-16.8	19.4	0.7
O=[N+]([O-])c1cccc(S(=O)(=O)N2CCc3ccccc32)c1	-0.4	32.4*	3.0	0.5
O=C(CCCC(=O)OCC(=O)c1ccccc1)Nc1ccccc1	0.0	-0.6	3.7	0.3
O=C(Nc1ccc(-c2noc(-c3cccc(Cl)c3)n2)cc1)c1ccco1	0.9	53.6*	-10.3	-0.4
C=CCc1cccc(Cl)c1OCCN1CCOCC1	0.3	-1.6	-21.8	-1.1
CS(=O)(=O)C1=NN2C(=N)/C(=C\c3ccc(Br)o3)C(=O)N=C2S1	-0.3	-10.1	79.4*	2.5
C=CCN1C(=O)NC(=O)/C(=C/c2cc(OC)c(OC)c(OC)c2)C1=O	0.0	-3.9	-7.5	3.0
Cc1c(Cl)cccc1NC(=O)C1CC(=O)NC2=C1C(=O)CCC2 (configuration not stated)	0.0	15.7	7.9	2.2
CC(=O)Nc1ccc(NC(=O)C2CC=CCC2C(=O)O)cc1 (configuration not stated)	-0.1	1.0	-4.8	-1.0
COc1ccc(N=C2NC(=O)/C(=C/c3c(OC)ccc4ccccc34)S2)cc1	0.0	36.2*	-2.4	-0.8
CN(c1ccc([N+](=O)[O-])cc1)c1ccc([N+](=O)[O-])cc1	0.7	3.2	9.8	-1.2
CC(=O)NC(c1ccccc1Cl)c1ccc2cccnc2c1O (configuration not stated)	-1.7	89.8*	37.4	0.9
SMILES	FBW7 act	TEAD-YAP block	MITF inh	GPR151 activ
O=C(CCCCn1c(=O)c2ccccc2n(Cc2ccccc2)c1=O)NCc1cccs1	-0.2	37.6*	0.2	0.4
Oc1c(C(c2ccccn2)N2CCCCC2)ccc2cccnc12 (configuration not stated)	-0.1	38.8*	98.6*	-0.5
CCCCN1C(=O)NC(=O)/C(=C\c2cccn2C)C1=O	0.0	0.3	8.8	-1.6
CCN(CC)C(=O)c1sc2ncnc(N3CCN(c4ccccc4)CC3)c2c1C	2.0*	8.0	27.0	0.0
COc1ccccc1C(=O)NCc1ccc(Cl)c(Cl)c1	0.1	-14.2	-2.4	0.0
CC1CCCN(C(=O)C2CCN(Cc3ccccn3)CC2)C1 (configuration not stated)	-0.2	3.7	18.1	2.5
CCCCC(CCC(=O)NCc1ccccc1)(C(=O)OCC)C(=O)OCC	0.2	4.2	-13.9	-1.8
CCc1ccc(OCC(=O)Nc2cccc(C)n2)c(Br)c1	0.1	-19.2	1.9	-1.0
Nc1ncnc(N/N=C/c2ccc(O)cc2)c1[N+](=O)[O-]	-0.1	67.9*	-1.9	-2.9
COc1cccc(C=O)c1OC(=O)c1cccc(Cl)c1	11.9*	-18.2	13.1	-0.9
COc1ccc(-n2nc(C(=O)NCC(=O)N3CCC(Cc4ccccc4)CC3)c3ccccc3c2=O)cc1	0.1	32.7*	11.2	1.5
COc1ccccc1C(=O)N1CCN(Cc2ccc3ccccc3c2)CC1	-0.4	21.7	45.4	0.3
CCCc1nc(C(=O)O)c(C(=O)O)[nH]1	0.1	1.4	4.6	-0.2
CCOc1ccc(Nc2nc(-c3c(C)nc4sccn34)cs2)cc1	0.0	60.9*	10.1	-0.8
c1cncc(CCNc2ccc3ncc(-c4ccc5ccccc5c4)n3n2)c1	-0.3	2.6	10.5	0.7
Cc1cc(C)cc(CC(CC(=O)O)C(=O)O)c1 (configuration not stated)	0.1	5.8	-17.4	0.2
CC(=O)OC[C@H]1O[C@H](C#Cc2ccc(C(C)(C)C)cc2)C=C[C@@H]1OC(C)=O	-0.2	.	-1.9	0.4
COc1cccc(/C=N/NC(=O)c2ccc(Cn3nc(C)cc3C)cc2)c1O	-0.1	52.6*	28.5	0.1
Fc1cnc(Nc2ccc(Cn3ccnc3)cc2)nc1-c1cc(N2CCOCC2)cc(C(F)(F)F)c1	0.1	40.5*	-283.9	2.4
CCN1CCN(C(CC(C)C)c2nnnn2Cc2ccc(F)cc2)CC1 (configuration not stated)	0.0	52.9*	-5.2	-1.3
OC1CCN(Cc2ccc3ccccc3c2)CC1	0.0	4.2	-1.1	0.9
COCCNc1ccc2ncc(-c3ccccc3F)n2n1	0.8	49.0*	11.2	0.6
CC(=O)Nc1nc(-c2nc3ccccc3s2)cs1	0.3	38.1*	2.8	-5.5
COc1ccc(N=C2O/C(=C\c3sc(=S)n(CC4CCCO4)c3O)N=C2C#N)cc1 (configuration not stated)	-0.5	9.1	51.7*	-1.4
C=CCNC(=O)c1ccccc1N(Cc1ccccc1)S(=O)(=O)c1ccc(OC)cc1	0.1	54.5*	13.1	-1.4
O=[N+]([O-])c1ccc(Sc2nc3ccccc3[nH]2)c([N+](=O)[O-])c1	1.6	-1.7	21.4	0.7
O=c1oc2ccc([N+](=O)[O-])cc2cc1-c1nc(-c2ccc(Br)cc2)cs1	-0.1	1.3	-8.6	-1.0
Cc1ccc(N=Cc2sc3ccccc3c2O)cc1C	0.2	73.5*	-3.6	-0.6
Cc1ccc2sc(-c3ccc(NC(=O)/C=C\C(=O)O)cc3)nc2c1	0.0	90.1*	5.4	-6.3
COc1cc(OC)c(NS(=O)(=O)c2cc3c(cc2C)N(C)CCO3)cc1Cl	-0.2	-4.1	4.3	2.5
